Measured values taken from the supplement of paper PMC4371806.
The full ranking holds about 1,600 compounds; the median of “plate-normalized OD600 growth (mean of duplicates)” is about 0.31, and the lowest 2% start at about 0.23. The sample as a whole holds a higher share of the lowest values than the screen did.

System: Escherichia coli BW25113
Test: plate-normalized OD600 growth (mean of duplicates) (OD600 (normalized)); higher = more growth (less inhibition)
Conditions: 10 µM
Method: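 E. coli BW25113 in LB (100 µl, 96-well, no shaking) was exposed to 10 µM of each compound (here the ChemBridge subset of a ~30,000-member library) and grown at 37°C for 24 h or 15°C for 48 h, in duplicate. Growth was read as OD600 and the duplicate ODs were normalized across screening plates to correct plate-to-plate variation.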

| Compound | plate-normalized OD600 growth (temperature: 15°C, 48 h) | plate-normalized OD600 growth (temperature: 37°C, 24 h) |
| --- | --- | --- |
| C/C=C(\C)CN1CCN(CCOCCO)CC1 | 0.269 | 0.664 |
| COc1ccc(Cc2ccc(OC)c(N)c2)cc1N | 0.254 | 0.632 |
| O=[N+]([O-])c1ccccc1CNC1C2CC3CC(C2)CC1C3 (centres undefined) | 0.238 | 0.612 |
| C=C(C)CN(CC)C1CCN(C(C)=O)CC1 | 0.226 | 0.627 |
| COc1cc2c(cc1NC(=O)C(Cl)Cl)oc1ccccc12 | 0.232 | 0.619 |
| COc1ccc(CN2CCCN(C)CC2)c(OC)c1 | 0.25 | 0.619 |
| CN(CCCc1ccccc1)CCc1ccccn1 | 0.26 | 0.659 |
| N#Cc1c(NC(=O)c2cc3ncc(Br)cn3n2)sc2c1CCCC2 | 0.263 | 0.623 |
| Cc1ccc(N2C(=O)CC(N3CCN(c4ccc([N+](=O)[O-])cc4)CC3)C2=O)c(C)c1 (centres undefined) | 0.218 | 0.612 |
| CC(C)(C)NC(=O)c1ccccc1C(=O)NC(C)(C)C | 0.263 | 0.63 |
| Cc1nc(N)nc(OCC(F)(F)C(F)F)c1Br | 0.221 | 0.604 |
| CCC(CO)NC1=C([N+](=O)[O-])C(=O)CC(C)(C)C1 (centres undefined) | 0.282 | 0.666 |
| CCN(C(=O)Cc1ccccc1)C1CCCCC1 | 0.221 | 0.606 |
| CC(=O)c1sc(N2N=C(c3ccccc3)CC2c2ccccc2)nc1C (centres undefined) | 0.254 | 0.656 |
| CN(C)c1ccc(CN2CCc3c([nH]c4ccccc34)C2)cc1 | 0.275 | 0.622 |
| CC(=O)Nc1cccc(NC(=O)Nc2cccc(Cl)c2)c1 | 0.236 | 0.585 |
| N#CC1=C(N)Oc2cc(N)ccc2C1c1ccc(Br)s1 (centres undefined) | 0.262 | 0.636 |
| COc1cccc(N2CCN(C3C4CC5CC(C4)CC3C5)CC2)c1 (centres undefined) | 0.291 | 0.627 |
| CC(=O)c1sc(Nc2ccc(Oc3ccccc3)cc2)nc1C | 0.223 | 0.607 |

| Compound | plate-normalized OD600 growth (temperature: 15°C, 48 h) | plate-normalized OD600 growth (temperature: 37°C, 24 h) |
| --- | --- | --- |
| CCN(CC)CCN(C)Cc1cccc([N+](=O)[O-])c1 | 0.245 | 0.601 |
| COc1ccc(NCc2ccc(C)s2)cc1OC | 0.244 | 0.604 |
| CCN(Cc1ccccc1)C(=O)Cc1ccccc1 | 0.262 | 0.642 |
| Cn1c2ccccc2c2nc3ccc([N+](=O)[O-])cc3cc21 | 0.249 | 0.639 |
| CN1CCCN(Cc2cccc([N+](=O)[O-])c2)CC1 | 0.22 | 0.627 |
| Cn1c(C=O)nc2cc([N+](=O)[O-])ccc21 | 0.241 | 0.625 |
| COc1ccc(NC(=O)c2ccccc2Br)c(OC)c1 | 0.258 | 0.615 |
| CSc1nc(C)c(C(C)=O)cc1C#N | 0.244 | 0.621 |
| CC(=O)Nc1ccc2oc(-c3cccc(I)c3)nc2c1 | 0.235 | 0.614 |
| O=C(Nc1ccc(Br)cc1)c1cccnc1 | 0.244 | 0.633 |
| Brc1ccc(CN2CCN(Cc3ccc4c(c3)OCO4)CC2)s1 | 0.262 | 0.639 |
| O=C(NC1C[C@@H]1c1ccccc1)[C@@H]1CC1c1ccccc1 (some centres undefined) | 0.272 | 0.63 |
| CCOC(=O)N1CCN(Cc2cc(C)ccc2C)CC1 | 0.266 | 0.646 |
| Cc1nonc1NC(=O)Nc1ccncc1 | 0.18 | 0.615 |
| NCC(=O)Nc1ccc(Br)cc1 | 0.227 | 0.606 |
| O=C(O)CSc1ccc(Br)cc1 | 0.222 | 0.609 |
| Cc1ccccc1CN(C)C1CCN(C)CC1 | 0.256 | 0.628 |
| O=C(c1ccc(Br)o1)N1CCN(c2ccc([N+](=O)[O-])cc2)CC1 | 0.262 | 0.622 |
